# From PubChem BioAssay (NCI)
# The panel holds about 83,000 compounds, 20% with a hit somewhere; the sample as a whole holds those more often.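 Cell lines were cultured in 96-well plates, exposed to a single compound concentration, and assessed for percent growth 48 hours later.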 Unmarked numbers belong to inactive results. The source made the active and inactive calls. The calls were made as follows: active = growth percent below 10; inactive = the rest.
# Test system: NCI-H460 lung
# Test: NCI-60 one-dose screen, 48 h (100 = growth as untreated, 0 = no growth, -100 = all killed)
# Settings: 10 µM unless noted
row,Compound,growth
1,CN(C(=O)CN1C(=O)/C(=C/c2ccco2)SC1=S)C1CCS(=O)(=O)C1 (stereo not drawn),95.5%
2,O=C(c1ccc(Cl)cc1)C1[C@H](c2ccccc2Cl)[C@@H](c2ccccc2)NC12C(=O)Nc1ccccc12 (stereo partly drawn),-57.2% (active)
3,Cc1ccc(Nc2nnc(-c3c[nH]c4ccccc34)o2)c(C)c1,8.57% (active)
4,Cc1ccccc1NC(=O)c1cccc(NC(=O)CCl)c1,41.6%
5,Clc1ccc(CNc2nc(SCCN3CCOCC3)nc3c2cnn3CC(Cl)c2ccc(Br)cc2)cc1 (stereo not drawn),25.1%
6,CCc1ccc(SC2c3cc(OC)ccc3Oc3nc(N)c(C#N)c(N)c32)cc1 (stereo not drawn),3.96% (active)
7,O=C(N/N=C/c1ccc(B(O)O)s1)c1[nH]c2ccc(Br)cc2c1-c1ccccc1,-76% (active)
8,CCN1C(=O)N(CC)C2NNC(Sc3c(C(=O)O)c4ccccc4n(CC(C)C)c3=O)=NC21 (stereo not drawn),-1.23% (active)
9,COc1ccc(/C=C/c2nc3ccccc3c(=O)n2CC(=O)Nc2ccccc2)cc1,37%
10,COc1ccc2[nH]c(=O)c(CSc3ccccc3Nc3nccc(-c4ccc5c(c4)OCO5)n3)cc2c1,83.5%
11,Cc1ccc(Cl)cc1NC(=O)N/C(N)=N/c1nc2ccccc2s1,-8.76% (active)
12,COc1ccc(OC)c(Cn2cc(C#N)c(N)c2C(=O)c2ccc(Br)cc2)c1,41.8%
13,Cc1ccc(-c2cc(-c3ccccc3)[nH]c(=O)c2C#N)cc1,90.8%
14,Cc1ccc(C(C(=O)NC2CCCCC2)N(Cc2ccccc2Cl)C(=O)c2ccc(CN3CCOCC3)o2)o1 (stereo not drawn),99.9%
15,CN(C)c1ccc(/C=C/c2n(Cc3ccc4ccccc4c3)c3ccccc3[n+]2Cc2ccc3ccccc3c2)cc1,-75.9% (active)
16,Cc1nn(-c2ccccc2)c2nc(C)n(CC(=O)N/N=C/c3ccccc3O)c(=O)c12,4.76% (active)
17,CC1=C(C)C(=O)C(N2CCSCC2)=CC1=O,105%
18,NC(=O)c1ccc(-c2ccc3ncnc(N4CCc5cc(F)c(Cl)cc54)c3c2)cn1,79.6%
19,Cn1ncc2c(N)nc(Oc3ccccc3-c3ccccc3)nc21,14.5%

row,Compound,growth
1,C=CC[n+]1cccc2c3ccccc3ccc21,23.2%
2,COc1ccc2nc(NC(=O)c3ccc(N(C)C)cc3)sc2c1,65.9%
3,O=C(N/N=C/c1ccoc1)c1[nH]c2ccc(Br)cc2c1-c1ccccc1,-83.2% (active)
4,O=C(Nc1ccc(-c2ccc3c(c2)NC(=O)/C3=C\c2ccc[nH]2)cc1)Nc1ccc(Cl)c(C(F)(F)F)c1,4.07% (active)
5,CN1C(=O)/C(=C/c2ccco2)S/C1=N/c1nccs1,103%
6,COc1cccc2nc(Nc3cccc(NC(=O)c4ccc(CN5CCN(C)CC5)c(C(F)(F)F)c4)c3)ccc12,-77.1% (active)
7,Fc1cccc(CNc2nc(SCCN3CCOCC3)nc3c2cnn3CC(Cl)c2ccc(Br)cc2)c1 (stereo not drawn),7.02% (active)
8,CCCCNc1ccc2c3c(cccc13)C(=O)N(c1cccc(-c3nn(-c4ccccc4)cc3-c3nc4ccccc4s3)c1)C2=O,110%
9,N/C(=N\c1nc2ccccc2s1)NC(=O)Nc1ccccc1[N+](=O)[O-],11.1%
10,Cc1ccc(C(=O)Nc2cc(-c3ccncc3)cc(C(F)(F)F)c2)cc1C#Cc1cnc2cccnn12,51.8%
11,CCN1C(=O)N(CC)C2NNC(Sc3c(C(=O)O)c4ccccc4n(CCC(C)C)c3=O)=NC21 (stereo not drawn),-7.83% (active)
12,CC1=C(C(=O)OCc2ccccc2)C(c2ccc(N(C)C)cc2)n2c(nc3ccccc32)N1 (stereo not drawn),99.8%
13,COc1cc(/C=C/C(=O)c2cnn(-c3cc(=O)[nH]c4ccc(Br)cc34)c2C)cc(OC)c1OC,-60.4% (active)
14,S=C(Nc1ccc(OCc2nc3ccc(Cl)cc3[nH]2)cc1)NC1CCCCC1,-21.5% (active)
15,Nc1nn2c(-c3cc4cc(Br)ccc4oc3=O)ccnc2c1N=Nc1ccc(S(N)(=O)=O)cc1,52%
16,CCN(C(=O)CN1C(=O)/C(=C/c2ccco2)SC1=S)C1CCS(=O)(=O)C1 (stereo not drawn),101%
17,Cn1cc(Nc2ncnc(-c3ccc(N4CCCC4)c(C#N)c3)n2)cn1,50.1%
18,O=C1Nc2ccccc2/C1=C\c1ccc(OCC(=O)c2ccc(Br)cc2)cc1,58.5%
19,COc1cc(CNC(=O)C[C@H](C)CCC=C(C)C)ccc1OCc1cn(-c2ccc(Br)cc2)nn1,74.2%
